Assay results reported in PubChem BioAssay (NCATS).
Records with an inconclusive call do not appear. For part of these data: Results with a measured potency or affinity are listed apart. Activity calls are given as the source filed them.

How the values were obtained:
[1] = Ebola virus entry assay, reporter ratio channel; AC50: Channel type: primary unless noted; outcome: Channel type: primary unless noted
[2] = Ebola virus entry assay, blue channel (ratio component)
[3] = qHTS assay for measurement of the activity of small molecule inhibitors on Zika virus induced Caspase-3 activity in human iPSC derived neural progenitor cells (hNPCs) (AID 1224857); also: nearly all actives have a fitted effect of over 65% in size
Outline: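 Cells were plated at 350 per well and grown 16 to 20 hours. Compound pretreatment lasted one hour, after which ZIKV (2 FFU/cell) was added for 6 hours. Percent inhibition was normalized between uninfected and infected controls.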

[4] = qHTS assay for measurement of the activity of small molecule inhibitors on Zika virus induced Caspase-3 activity in human astrocytoma cells (AID 1224859)
Outline: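 Percent inhibition of virus-induced caspase-3/7 signal is calculated against uninfected and ZIKV-infected control cells. Cells are SNB-19, infected at 2 FFU/cell for 6 h after 1 h compound exposure.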

[5] = qHTS assay to identify small molecule inhibitors of chordoma cells - UCH-2 (AID 1259356)
[6] = Ebola virus entry reporter assay, green channel fluorescence
[7] = Ebola virus entry cell assay, ratio channel
[8] = qHTS assay to identify small molecule inhibitors of chordoma cells - UCH-1 (AID 1259355); also: nearly all actives have a fitted effect of over 55% in size
Outline: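 Luminescent ATP read-out (CellTiter-Glo, 30min at room temperature) measured viability of UCH-1 cells exposed for 48hr to test drugs at 15 concentrations, co-dosed with a five-agent combination of auranofin, camptothecin, doxorubicin, rubitecan and topotecan.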

[9] = High-throughput drug toxicity screening in the BPDCN cell line Gen2.2 (AID 1224824; call rule not given here;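 also: cells exposed to compounds for 48 h before reading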); conditions: Gen2.2 BPDCN cells; at 45.8 µM (top of the series) unless noted
Outline: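 CellTiter-Glo luminescence after 48 h compound exposure of Gen2.2 cells; percent activity set with DMSO as 100% and bortezomib (9.2 uM final) as 0%. Cells seeded at 500 per well, RPMI + 10% FBS, 37 °C.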

[10] = High-throughput drug toxicity screening in the BPDCN cell line Cal-1 (AID 1224825; call rule not given here); conditions: Cal-1 BPDCN cell viability, qHTS; at 45.8 µM (top of the series) unless noted
Outline: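 Exponentially growing Cal-1 cells, 500 per well in phenol red-free RPMI with 10% FBS, were exposed to compounds for 48 h at 37 °C, 5% CO2. Viability was read by CellTiter-Glo luminescence and normalised to DMSO (100%) and 9.2 uM bortezomib (0%).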

[11] = qHTS Screen of the MIPE 4.0 Collection Against Ewings Sarcoma (RDES) (AID 1259252); also: nearly all actives have a fitted effect of over 35% in size
Outline: (§1)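 Compound titrations go onto adherent log-phase cells 4 h after seeding, incubate 48 h at 37C, then CellTiter-Glo luminescence reports viability relative to DMSO and cell-free controls.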

[12] = qHTS Screen of the MIPE 4.0 Collection Against Ewings Sarcoma (TC71) (AID 1259253); also: nearly all actives have a fitted effect of over 40% in size
Outline: as §1

[13] = qHTS Screen of the MIPE 4.0 Collection Against Ewings Sarcoma (EW8) (AID 1259255); also: nearly all actives have a fitted effect of over 35% in size
Outline: as §1

[14] = qHTS Screen of the MIPE 4.0 Collection Against Ewings Sarcoma (TC32) (AID 1259256); also: nearly all actives have a fitted effect of over 45% in size
Outline: as §1

[15] = P-glycoprotein substrates identified in KB-3-1 adenocarcinoma cell line, qHTS therapeutic library screen (AID 1346986); conditions: KB-3-1 parental cells viability, CellTiter-Glo, 72 h; at 44.5 µM (top of the series) unless noted; also: nearly all actives have a fitted effect of over 60% in size
Outline: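 KB-3-1 parental cells and P-gp-overexpressing KB-8-5-11 (colchicine omitted during assay) plated at 500 cells/well, dosed in dose-response, incubated 72 h at 37 degree C. CellTiter-Glo luminescence read; KB-8-5-11 also tested with tariquidar.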

CCCCCCCCCC(=O)O[C@H]1CC[C@H]2[C@@H]3CCC4=CC(=O)CC[C@@H]4[C@H]3CC[C@]12C
inactive: outcome [1] | outcome [2] | outcome [3] | outcome [4] | outcome [5]

C[C@]1(O)CC[C@H]2[C@@H]3CCC4=CC(=O)CC[C@]4(C)[C@@]3(F)[C@@H](O)C[C@@]21C
inactive: outcome [6] | outcome [7]

CO[C@@]1(NC(=O)C2SC(=C(C(N)=O)C(=O)O)S2)C(=O)N2C(C(=O)O)=C(CSc3nnnn3C)CS[C@@H]21 (some centres not stated)
inactive: outcome [6] | outcome [7]

COP(=S)(OC)Oc1ccc(S(=O)(=O)N(C)C)cc1
inactive: outcome [1] | outcome [2] | outcome [3] | outcome [4] | outcome [5]

C[C@]12CCC(=O)C=C1CC[C@@H]1[C@@H]2CC[C@]2(C)C(=O)CC[C@@H]12
inactive: outcome [1] | outcome [2] | outcome [3] | outcome [4] | outcome [8] | outcome [5]

CCN(CC)C(=O)[C@]1(c2ccccc2)C[C@@H]1CN
inactive: outcome [6] | outcome [7]

CCCCCCC(=O)CCCCCC/C=C/C[C@@H](O)[C@H](O)[C@@](N)(CO)C(=O)O
inactive: outcome [1] | outcome [2] | outcome [3] | outcome [4] | outcome [8] | outcome [5]

COP(=S)(OC)Oc1ccc(SC)c(C)c1
inactive: outcome [1] | outcome [2] | outcome [3] | outcome [4] | outcome [8] | outcome [5]

CC(C)(C)NC(=O)[C@@H]1C[C@@H]2CCCC[C@@H]2CN1C[C@@H](O)[C@H](Cc1ccccc1)NC(=O)[C@H](CC(N)=O)NC(=O)c1ccc2ccccc2n1
inactive: outcome [6] | outcome [7]

CCN[C@H](C)Cc1cccc(C(F)(F)F)c1
active: AC50 [1] 31.6 µM
inactive: outcome [3] | outcome [4]

CCC[C@@]1(CCc2ccccc2)CC(O)=C([C@H](CC)c2cccc(NS(=O)(=O)c3ccc(C(F)(F)F)cn3)c2)C(=O)O1
inactive: outcome [6] | outcome [7]

CC(C)c1cccc(C(C)C)c1O
113%: viability (% of control) [10]
123%: cell viability, % of control (lower = more cytotoxic) [9]
inactive: outcome [2] | outcome [3] | outcome [4] | Potency [11] | Potency [12] | outcome [13] | Potency [14] | outcome [8] | outcome [5]

NCCc1ccc(O)cc1
inactive: outcome [1] | outcome [2] | outcome [3] | outcome [4] | outcome [5]

CO[C@H]1C=CO[C@@]2(C)Oc3c(C)c(O)c4c(O)c(c5c(c4c3C2=O)=NC2(CCN(CC(C)C)CC2)N=5)NC(=O)/C(C)=C\C=C/[C@H](C)[C@H](O)[C@@H](C)[C@@H](O)[C@@H](C)[C@H](OC(C)=O)[C@@H]1C
inactive: outcome [6] | outcome [7]

CCCc1nc(C(C)(C)O)c(C(=O)OCc2oc(=O)oc2C)n1Cc1ccc(-c2ccccc2-c2nn[nH]n2)cc1
inactive: outcome [6] | outcome [7]

OCCOCCN1CCN(C2=Nc3ccccc3Sc3ccccc32)CC1
inactive: outcome [2] | outcome [6] | outcome [7]

O=C1[O][Bi][O]c2ccccc21
inactive: outcome [6] | outcome [7]

CN1CC[C@]23c4c5ccc(O)c4O[C@H]2[C@@H](O)C=C[C@H]3[C@H]1C5
inactive: outcome [3] | outcome [4]
active: AC50 [1] 35.5 µM

COc1ccc2c(c1OC)C(=O)O[C@H]2[C@@H]1c2cc3c(cc2CCN1C)OCO3
inactive: outcome [1] | outcome [2] | outcome [3] | outcome [4] | outcome [5]

NC[C@H]1O[C@H](O[C@H]2[C@H](O)[C@@H](O[C@H]3O[C@H](CO)[C@@H](O)[C@H](N)[C@H]3O)[C@H](N)C[C@@H]2N)[C@H](O)[C@@H](O)[C@@H]1O
inactive: outcome [6] | outcome [7]

CCOP(=S)(OCC)Oc1ccc2c(C)c(Cl)c(=O)oc2c1
inactive: outcome [1] | outcome [2] | outcome [8] | outcome [5]

[N-]=[N+]=CC(=O)OC[C@H](N)C(=O)O
inactive: outcome [1] | outcome [2] | outcome [3] | outcome [4] | outcome [5]

C=C[C@H]1CN2CC[C@H]1C[C@H]2[C@H](O)c1ccnc2ccc(OC)cc12
active: AC50 [1] 22.4 µM
inactive: outcome [7]

C[C@H]1[C@@H]2Cc3ccc(O)cc3[C@@]1(C)CCN2C
inactive: outcome [1] | outcome [3] | outcome [4]

C=CCN1C[C@H](C)N([C@H](c2ccc(C(=O)N(CC)CC)cc2)c2cccc(OC)c2)C[C@H]1C
inactive: outcome [1] | outcome [2] | outcome [3] | outcome [4] | outcome [8] | outcome [5] | outcome [15] inactive [at 9.29 µM]

O=C(Nc1ccc(Br)cc1)c1cc(Br)cc(Br)c1O
inactive: outcome [1] | outcome [2] | outcome [8] | outcome [5]

CC(=O)O[C@H]1C(=O)[C@@]2(C)[C@H]([C@H](OC(=O)c3ccccc3)[C@]3(O)C[C@H](OC(=O)[C@H](O)[C@@H](NC(=O)c4ccccc4)c4ccccc4)C(C)=C1C3(C)C)[C@]1(OC(C)=O)CO[C@@H]1C[C@@H]2O
inactive: outcome [6] | outcome [7]

CC(C)(C)NCC(O)c1cc(O)cc(O)c1 (configuration not stated)
inactive: outcome [2]

CCN(CC)CCc1c[nH]c2ccccc12
inactive: outcome [1] | outcome [3] | outcome [4]

COP(=S)(OC)SCN1C(=O)c2ccccc2C1=O
inactive: outcome [1] | outcome [2] | outcome [4] | outcome [8] | outcome [5]

COC1CC(=C(c2cccs2)c2cccs2)C[N+](C)(C)C1 (configuration not stated)
inactive: outcome [1] | outcome [2] | outcome [3] | outcome [4] | outcome [8] | outcome [5]

CCN(CC)C(=O)[C@@H]1C=C2c3cccc4[nH]cc(c34)C[C@H]2N(C)C1
inactive: outcome [1] | outcome [3] | outcome [4]

NCCCCCC(=O)O
inactive: outcome [1] | outcome [7]

CN1CCN(CCC=C2c3ccccc3Sc3ccc(S(=O)(=O)N(C)C)cc32)CC1
active: AC50 [7] 4.47 µM
inactive: outcome [1] inactive [Channel type: confirmation]

COc1c2c(cc3c1OCO3)CCN(C)C2
inactive: outcome [1] | outcome [2] | outcome [3] | outcome [4] | outcome [5]

CC(=O)OCC1=C(C(=O)O)N2C(=O)[C@@H](N)[C@H]2SC1
inactive: outcome [1] | outcome [2] | outcome [3] | outcome [4] | outcome [8] | outcome [5] | outcome [15]

CC(C)(O/N=C(\C(=O)N[C@@H]1C(=O)N2C(C(=O)[O-])=C(C[n+]3ccccc3)CS[C@H]12)c1csc(N)n1)C(=O)O
inactive: outcome [6] | outcome [7]

CN(C)CCc1c[nH]c2ccc(Cn3cncn3)cc12
inactive: outcome [6] | outcome [7]

CC(C)CN(C[C@@H](O)[C@H](Cc1ccccc1)NC(=O)O[C@@H]1CCOC1)S(=O)(=O)c1ccc(N)cc1
inactive: outcome [6] | outcome [7]

CCOC(=O)CCC(=O)O[C@H]1[C@H](O[C@@H]2[C@@H](C)[C@H](O[C@H]3C[C@@](C)(OC)[C@@H](O)[C@H](C)O3)[C@@H](C)C(=O)O[C@H](CC)[C@@](C)(O)[C@H](O)[C@@H](C)C(=O)[C@H](C)C[C@@]2(C)O)O[C@H](C)C[C@@H]1N(C)C
inactive: outcome [6] | outcome [7]

CCNC(=O)[C@@H]1CCCN1C(=O)[C@H](CCCN=C(N)N)NC(=O)[C@H](CC(C)C)NC(=O)[C@@H](CC(C)C)NC(=O)[C@H](Cc1ccc(O)cc1)NC(=O)[C@H](CO)NC(=O)[C@H](Cc1c[nH]c2ccccc12)NC(=O)[C@H](Cc1cnc[nH]1)NC(=O)[C@@H]1CCC(=O)N1
inactive: outcome [6] | outcome [7]
